# Reference: the supplement of paper PMC6555819
# Experiments:
# Assay in all cases: PBM binding z-score (relative to random genomic background probes); higher = stronger binding; sequences stand for … in GC…GCGATTGACAGCGTAGAATGAAGG
# [1] = system: FXR:RXRa (NR concentration 270 nM, RXRa partner concentration 90 nM)
# Method in brief: (§1)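 Binding z-scores were set against random background probes. The data came from custom Agilent 4×180K protein-binding microarrays carrying double-stranded probes with 34-nt variable regions, incubated 1 h with ligand-free nuclear receptor dimers. Partner-specific antibodies detected binding, and scanned fluorescence was regression-normalized.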
# [2] = system: LXRa:RXRa (NR concentration 270 nM, RXRa partner concentration 90 nM)
# Method in brief: as §1
# [3] = system: LXRa homodimer (NR concentration 270 nM)
# Method in brief: as §1
# [4] = system: LXRb:RXRa (NR concentration 270 nM, RXRa partner concentration 90 nM)
# Method in brief: as §1
# [5] = system: LXRb homodimer (NR concentration 270 nM)
# Method in brief: as §1
# [6] = system: PPARa:RXRa (NR concentration 270 nM, RXRa partner concentration 90 nM)
# Method in brief: as §1
# [7] = system: PPARg:RXRa (NR concentration 180 nM, RXRa partner concentration 90 nM)
# Method in brief: as §1
# [8] = system: PPARg:RXRa 270nM:90nM, anti-RXR (NR concentration 270 nM, RXRa partner concentration 90 nM)
# Method in brief: as §1
# [9] = system: PPARg:RXRa 30nM:10nM, anti-RXR (NR concentration 30 nM, RXRa partner concentration 10 nM)
# Method in brief: as §1
# [10] = system: PPARg:RXRa 90nM:30nM, anti-RXR (NR concentration 90 nM, RXRa partner concentration 30 nM)
# Method in brief: as §1
# [11] = system: PPARg:RXRa DBDmut IVT, anti-RXR (DBD mutation: RXRa K156A/R161A, NR concentration 270 nM, RXRa partner concentration 90 nM)
# Method in brief: as §1
# [12] = system: PPARg:RXRa IVT, anti-PPARg (NR concentration 270 nM, RXRa partner concentration 90 nM)
# Method in brief: as §1
# [13] = system: PPARg DBDmut:RXRa IVT, anti-PPARg (DBD mutation: PPARg1 K132A/R137A, NR concentration 270 nM, RXRa partner concentration 90 nM)
# Method in brief: as §1
# [14] = system: PPARg DBDmut IVT, anti-PPARg (DBD mutation: PPARg1 K132A/R137A, NR concentration 270 nM)
# Method in brief: as §1
# [15] = system: PPARg homodimer (NR concentration 180 nM)
# Method in brief: as §1
# [16] = system: PXR:RXRa (NR concentration 270 nM, RXRa partner concentration 90 nM)
# Method in brief: as §1
# [17] = system: PXR homodimer (NR concentration 270 nM)
# Method in brief: as §1
# [18] = system: RARa:RXR (NR concentration 270 nM, RXRa partner concentration 90 nM)
# Method in brief: as §1
# [19] = system: RARa homodimer (NR concentration 270 nM)
# Method in brief: as §1
# [20] = system: RARb:RXRa (NR concentration 270 nM, RXRa partner concentration 90 nM)
# Method in brief: as §1
Sequence,PBM binding z-score [1],PBM binding z-score [2],PBM binding z-score [3],PBM binding z-score [4],PBM binding z-score [5],PBM binding z-score [6],PBM binding z-score [7],PBM binding z-score [8],PBM binding z-score [9],PBM binding z-score [10],PBM binding z-score [11],PBM binding z-score [12],PBM binding z-score [13],PBM binding z-score [14],PBM binding z-score [15],PBM binding z-score [16],PBM binding z-score [17],PBM binding z-score [18],PBM binding z-score [19],PBM binding z-score [20]
CCTTACGGGTCACGAGGTTATAGTACGACGAGCG,6.36,4.81,0.561,4.06,0.224,6.09,7.25,6.66,3.38,5.43,4.32,5.17,1.09,0.529,2.24,4.61,0.539,6.16,1.16,4.59
CCTACGGGGCCAAAAAGGTCATTGATGCCGATAA,3.94,4.35,2.76,4.36,0.0213,4.67,1.63,2.97,0.7,1.77,0.493,1.52,-1.13,-0.859,2.87,5.34,9.18,5.07,0.847,4.26
CAAACTAGGTCAATGTCAAAGTCGGTTTGTGCCA,3.38,2.45,0.407,1.97,0.714,4.9,7.78,6.44,4.27,6.04,8.51,8.59,5.32,4.74,2.82,1.39,-0.00687,2.11,0.756,3.86
TAGCCTAGGTCATTGCGCCAGTATAGTACGCATC,4.86,3.69,1.05,2.41,0.632,3.48,2.25,2.49,0.591,1.63,1.65,2.83,1.15,0.064,1.7,1.89,-0.0218,2.62,-0.455,3.7
CGTCCAAGGACAGCAGGTCAGTGAAAGCGACGTG,0.0413,-0.0225,-0.497,-0.229,-1.12,0.599,0.186,-0.344,-0.721,-0.226,0.0757,0.113,-1.43,-0.869,-0.0601,0.288,-0.263,0.676,-0.162,2.37
ACTACTTGGTCAGCTGAGGTCACACACAATTCGG,3.83,3.9,3.15,3.97,1.27,3.76,2.24,2.68,0.841,1.7,2.16,2.81,0.583,1.36,4.02,5.72,1.85,4.92,0.831,3.59
CCGACTGGGGCATAAGGTTAGCATAAGCCAGCCC,-0.404,-0.371,-0.738,-0.254,-1.19,1.04,1.7,2.32,0.353,1.83,3.03,2.86,-1.39,-1.75,-0.109,-0.447,-0.542,0.115,-0.345,1.12
ATCGAAAGGTCGTGAGGGGAGTATACAGAAAGGC,5.36,4.07,0.475,3.55,1.22,5.08,3.7,4.21,1.39,3.1,0.526,2.01,1.57,0.649,2.22,2.99,0.725,3.78,0.753,4.03
